In the library only some 3% were active in any assay of this set; here they are far more common.
FBA Mtb inh: Mtb fructose-bisphosphate aldolase inhibition; P9WQA3; purified M. tuberculosis FBA, fluorescence read-out; inhibition, % at 1 µM; hit rate 2.3% among 360,000; AID 588726;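 note: 0% = vehicle and 100% = reference inhibitor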
Target sequence (P9WQA3 whole entry, looked up): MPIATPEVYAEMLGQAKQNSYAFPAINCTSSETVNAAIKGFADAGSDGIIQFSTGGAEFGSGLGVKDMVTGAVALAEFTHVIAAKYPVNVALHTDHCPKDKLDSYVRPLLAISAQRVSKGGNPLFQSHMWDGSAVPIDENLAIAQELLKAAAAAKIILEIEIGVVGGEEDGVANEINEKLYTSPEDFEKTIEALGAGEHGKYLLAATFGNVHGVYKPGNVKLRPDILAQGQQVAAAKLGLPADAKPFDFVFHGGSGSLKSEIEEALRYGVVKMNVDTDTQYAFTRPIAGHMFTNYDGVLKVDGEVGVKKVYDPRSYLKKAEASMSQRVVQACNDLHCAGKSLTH
FadD28 binding: blocks FadD28 binding to the bisubstrate probe; hit rate 0.22% among 360,000; inhibition, % at 12.5 µM; fluorescence polarization; in the data active = inhibition above about 8.5%, passing the limit was not always enough
GDH-TPI counter-1: inhibits GDH-TPI coupling enzymes, artifact for Mtb FBA screen; GDH-TPI coupled enzyme counterscreen, NADH absorbance; inhibition, % at 4.8 µM; hit rate 1.2% among 360,000; in the data active = inhibition above about 30%;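 note: 0% = DMSO wells and 100% = wells lacking the enzyme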
BioA inh: inhibitors of Mycobacterium tuberculosis BioA enzyme; inhibition, % at 9.99 µM; purified M. tuberculosis BioA enzyme, plate reader; hit rate 0.096% among 360,000; AID 602481; in the data active = inhibition above about 40%
Rv3671c inh: inhibits the M. tuberculosis serine protease Rv3671c; AID 2606; P9WHR9; inhibition, % at 5.96 µM; hit rate 0.048% among 320,000; in the data active = inhibition above about 38%;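 note: extracellular domain of Rv3671c used as enzyme; 0% = enzyme with DMSO and 100% = no enzyme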
Mtb FBA confirm: Mtb FBA inhibition, confirmed | shares compounds with FBA Mtb inh | purified M. tuberculosis FBA, fluorescence read-out | inhibition, % at 1 µM | hit rate 78% among 5,600 | AID 651616;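 note: 0% = vehicle wells and 100% = reference inhibitor wells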
GDH-TPI counter-2: counter-screen for M. tuberculosis FBA inhibitors: GDH-TPI coupled enzyme inhibition; shares compounds with FBA Mtb inh; AID 652141; hit rate 81% among 5,600; inhibition, % at 1 µM; GDH-TPI coupled enzyme counterscreen, fluorescence; in the data active = inhibition above about 10%
An asterisk follows results filed as active; . = not tested or not shown; + = active, no number. Cut-off read from the data, not from the text of the source, unless noted: active = inhibition above about 27%; inactive = the rest.

SMILES	FBA Mtb inh	FadD28 binding	GDH-TPI counter-1	BioA inh	Rv3671c inh	Mtb FBA confirm	GDH-TPI counter-2
CCOC(=O)C1=C(NC(=S)NC(=O)c2ccccc2)c2ccccc2CC1(C)CC (stereo unspecified)	-1	-1	6	1	-2	.	.
O=c1cc(-c2ccc(F)cc2)oc2ccccc12	-1	0	9	.	5	.	.
C[C@H](CO)N1C[C@H](C)[C@@H](CN(C)C(=O)Cc2ccccc2)OCCCC[C@H](C)Oc2ccc(NC(=O)Nc3ccc4c(c3)OCO4)cc2C1=O	.	.	.	-2	.	.	.
C[C@@H]1CN([C@@H](C)CO)S(=O)(=O)c2ccc(Br)cc2O[C@H]1CN(C)C(=O)C1CC1	.	.	.	1	.	.	.
CCSc1nc2c(c(=O)[nH]1)C(c1ccc(C)cc1)C1=C(CCCC1=O)N2 (stereo unspecified)	29*	-2	6	.	3	148*	126*
CCCOc1ccc(N2C(=O)CC(S/C(N)=N/N=C(\C)c3cccs3)C2=O)cc1 (stereo unspecified)	-2	-2	25	0	-19	.	.
Cc1nc(-c2ccccc2)ccc1C(=O)O	1	1	0	.	-2	.	.
C[C@@H]1CN([C@@H](C)CO)C(=O)c2cc(NC(=O)Cc3cn(C)c4ccccc34)ccc2O[C@H]1CN(C)C(=O)Nc1ccccc1	.	.	.	0	.	.	.
COc1ccccc1-c1nc2ccccc2nc1-c1ccccc1OC	28*	-4	11	.	-3	166*	140*
O=c1[nH]c2cc3c(cc2cc1CN(CC1CCCO1)S(=O)(=O)c1ccccc1)OCCO3 (stereo unspecified)	28*	0	21	.	-3	-1	-5
CC(C)OCCCNC(=O)c1c(N)n(/N=C/c2ccccn2)c2nc3ccccc3nc12	1	-5	13	-2	-14	.	.
N#Cc1c(C(F)(F)F)cc(-c2cccs2)nc1SC(C(=O)O)c1ccccc1 (stereo unspecified)	10	-11	10	3	-3	.	.
C[C@H](CO)N1C[C@H](C)[C@H](CN(C)C(=O)c2ccncc2)Oc2ncc(-c3ccc(C(=O)N(C)C)cc3)cc2C1=O	.	.	.	0	.	.	.
Cc1ccc(-c2cc(C(=O)NCc3ccccn3)c3ccccc3n2)cc1C	46*	-3	11	1	-23	136*	94*
COc1cc(Cn2c3ccc(NC(=O)CCc4ccc(O)cc4)cc3c(=O)n2C)ccc1F	111*	1	9	0	.	169*	125*
CCNC(=O)[C@@H]1[C@@H](CO)[C@@H]2Cn3c(ccc(-c4cccc(OC)c4)c3=O)[C@@H]2N1Cc1nccs1	.	.	.	0	.	.	.
COc1ccc(-c2cnc3c(c2)C(=O)N([C@H](C)CO)C[C@H](C)[C@H](CN(C)S(=O)(=O)c2ccc(F)cc2)O3)cc1	.	.	.	-2	.	.	.
CC(=O)Nc1ccc(S(=O)(=O)Nc2nc3cc4c(cc3nc2Cl)OCCO4)cc1	62*	-1	24	2	7	76*	71*
CCCN1C(=O)c2ccccc2NC1c1ccc(OC)cc1O (stereo unspecified)	58*	-3	6	-1	0	2	-8
O=C1CCC(C(=O)OCc2cc(=O)oc3ccc4ccccc4c23)=NN1	31*	1	22	-4	0	91*	62*
Cc1noc(C)c1S(=O)(=O)Nc1ccc2c(c1)C(=O)N([C@@H](C)CO)C[C@H](C)[C@@H](CN(C)C(=O)Nc1ccc3c(c1)OCO3)OCCCC[C@H](C)O2	.	.	.	3	.	.	.
O=C(CC1CC1)N[C@@H]1CC[C@H](CCNS(=O)(=O)c2ccc(F)cc2)O[C@@H]1CO	.	.	.	0	.	.	.
COc1ccc(OC)c(-c2nnc(-c3ccc(C)o3)o2)c1	103*	0	24	0	-5	101*	84*
Cc1ccc(S(=O)(=O)Cc2cn3cccnc3n2)cc1	92*	-1	1	-1	.	50*	32*
COc1cccc(/C=N/NC(=O)CSCC(=O)Nc2ccccc2)c1O	0	-2	7	0	-8	.	.
COc1ccc(Cn2c(/C=C/c3ccccc3)nc3ccccc32)cc1	48*	-10	15	3	-8	169*	138*
CCOC(=O)c1c(-c2ccccc2)oc2ccc(OC(C)=O)cc12	43*	0	10	-8	6	2	-4
CN(CCOc1ccccc1)C(=O)c1cc(S(=O)(=O)N2CCOCC2)ccc1Cl	31*	-1	8	1	6	146*	116*
COc1ccccc1[C@H]1C(c2ccc(F)cc2)=NN(c2ccccc2)[C@@H]1CO	44*	0	16	0	.	+	+
